We go through 20 compounds from PubChem BioAssay (NCATS).

Values without a mark were called inactive. Records with an inconclusive call do not appear. Active and inactive are the calls of the source. The call rests on the fitted dose curve; in most records, active means well fitted curve in the direction sought with a large enough effect; inconclusive means small, poorly fitted or top-dose-only effect, or another doubt; inactive means no such curve, though single readings can be large; an effect the other way counts as inactive or inconclusive.

The target in test [1] is Glutathione peroxidase 1 (Homo sapiens) (UniProt P07203). Description: Primary qHTS Assay for Inhibitors of Recombinant Selenoprotein Glutathione Peroxidase 1 (GPX1) (AID 1845191). Further: nearly all actives have a fitted effect of over 65% in size. On activity, negative = inhibition: on the % scale 0 is the no-effect control and ±100 the full control effect. In a few lines:
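Recombinant GPX1 (10 nM final) was preincubated with compound for 30 min at room temperature, then reacted with 1 mM GSH, 0.5 mM CHP, 0.5 mM NADPH and 100 nM glutathione reductase; NADPH fluorescence (340/450 nm) was read at 0 and 15 min.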

In test [2] the target is Luciferin 4-monooxygenase (Photinus pyralis) (UniProt P08659). Description: Primary firefly luciferase (FLuc) qHTS assay for identification of artifact compounds. (AID 1845220). Further: nearly all actives have a fitted effect of over 60% in size.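 On activity change, negative = inhibition: series mostly up to about 54 µM; plate controls were DMSO vehicle for no effect and no enzyme for full effect.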 The method in brief:
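Reaction readout was CCD-imaged luminescence, taken 5 min after adding 10 nM purified firefly enzyme to compound-treated wells holding 10 uM luciferin and ATP in pH 7.6 buffer.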

Test [3] is described as follows: Primary fluorescence-based thiol-reactive (MSTI) qHTS assay for identification of artifact compounds. (AID 1845221). Further: nearly all actives have a fitted effect of over 65% in size. Further: potency means the concentration at half of the fitted maximal effect.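 On activity change, negative = thiol reactive: series mostly up to about 54 µM; thiol-reactive compounds lower the probe fluorescence signal.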 In a few lines:
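One-hour, room-temperature, dark incubation of compound with 4 uM MSTI in PBS (pH 7.4, 2% DMSO) precedes a fluorescence read at 525 nm excitation, 598 nm emission; Hill-equation fitting yields concentration-response values.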

The subject of test [4] is Nanoluciferase (engineered Oplophorus gracilirostris luciferase). The test can be described thus: Primary Nanoluciferase (NLuc) qHTS assay for identification of artifact compounds. (AID 1845222). Further: potency means the concentration at half of the fitted maximal effect.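 On activity, negative = inhibition: NLuc secreted into diluted conditioned medium of S16 cells; series mostly up to about 54 µM; 0% = DMSO and -100% = no enzyme.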 The method in brief: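 Concentration-response data were obtained by luminescence after 5 min with Nano-Glo substrate at 1:100. The enzyme was diluted S16 NLuc-expressing cell medium, preincubated with compound for 15 min at RT. Curves were fitted with a 4-parameter Hill model.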

The nature of test [5]: Primary redox qHTS assay for identification of artifact compounds. (AID 1845223).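 Further: 0% = DMSO and 100% = reference compound.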 The method in brief: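 Amplex Red (25 uM) and HRP (250 mU/mL) in HBSS, with compounds for 15 min, then 250 uM DTT for 30 min, room temperature, dark. Fluorescence 525/598 nm read; normalized to DMSO and 10 uM DA3003; Hill fit.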
For test [6], the target named is Phospholipid hydroperoxide glutathione peroxidase GPX4 (Homo sapiens) (UniProt P36969). Description: Primary qHTS Assay for Inhibitors of Recombinant Selenoprotein Glutathione Peroxidase 4 (GPX4) (AID 1845192). Further: nearly all actives have a fitted effect of over 65% in size. In a few lines: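 GR-coupled readout: 100 nM GR, 1 mM GSH, 0.5 mM NADPH; NADPH fluorescence (ex 340/em 450 nm) read at t=0 and after 15 min RT. GPX4 200 nM, preincubated 30 min with compound; substrate 0.5 mM CHP.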
Sequence of Phospholipid hydroperoxide glutathione peroxidase GPX4 (Homo sapiens) (P36969 whole entry, looked up): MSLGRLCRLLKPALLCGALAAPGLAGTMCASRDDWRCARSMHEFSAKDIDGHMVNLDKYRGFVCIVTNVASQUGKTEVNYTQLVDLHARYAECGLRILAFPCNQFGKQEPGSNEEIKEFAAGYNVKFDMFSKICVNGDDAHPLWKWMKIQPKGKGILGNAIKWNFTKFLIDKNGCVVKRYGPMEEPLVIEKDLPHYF

Sequence of Glutathione peroxidase 1 (Homo sapiens) (P07203 whole entry, looked up): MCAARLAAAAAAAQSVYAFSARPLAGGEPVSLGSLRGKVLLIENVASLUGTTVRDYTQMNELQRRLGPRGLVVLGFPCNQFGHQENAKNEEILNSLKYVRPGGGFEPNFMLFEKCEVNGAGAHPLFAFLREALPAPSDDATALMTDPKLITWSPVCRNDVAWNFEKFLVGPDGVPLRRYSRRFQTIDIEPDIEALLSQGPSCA

Turning to `CC1(C)OC(=O)C(OCC2CC2)=C1c1ccc(S(C)(=O)=O)cc1`, the Potency entry in test [1], in test [2], in test [3], in test [4] and in test [5] was “inactive” in each case.

As for `CCCCCCc1cccc(NC(=O)[C@H](N)CCP(=O)(O)O)c1`, in test [1], the Potency entry is “inactive”. In addition, in test [2], the activity change, negative = inhibition was 2.4% [at 11.6 µM]. Further, in test [3], the activity change, negative = thiol reactive was 1.56% [at 11.5 µM]. For the same compound, the activity, negative = inhibition in test [4] is 4.9% [at 11.6 µM]. Also, in test [5], the redox activity (% of DA3003) was -3.89% [at 11.5 µM].

For `COc1ccccc1CC(C(=O)O)N(C)C(=O)c1ccccc1` (stereo unspecified), the Potency entry in test [1], in test [2], in test [4] and in test [5] was “inactive” each time.

On to `CC1CCC2C(C)(C)C(O)CCC2(C)C12Cc1c(O)cc3c(c1O2)CN=C3N` (stereo unspecified), for which the Potency entry in test [1], in test [2] and in test [4] was “inactive” throughout.

As to `CC1CCC2(C(=O)OC3OC(CO)C(O)C(O)C3O)CCC3(C(=O)O)C(=CCC4C5(C)CCC(OC6OC(C)C(O)C(O)C6O)C(C)(C)C5CCC43C)C2C1C` (stereo unspecified), the Potency entry in test [1], in test [2], in test [3] and in test [4] was “inactive” throughout.

On to `COc1cccc(-c2ccc([C@@H](Oc3cc(-c4ccc(C[C@H](N)C(=O)O)cc4)nc(N)n3)C(F)(F)F)cc2)c1`, for which the Potency result in test [1], in test [2], in test [3], in test [4] and in test [5] was “inactive” throughout.

As to `C[C@@H]1O[C@@H](O[C@H]2[C@H](O[C@H]3[C@H](O[C@H]4CC[C@@]5(C)C(CC[C@]6(C)C5CC=C5[C@@H]7CC(C)(C(=O)O)C[C@@H](O)[C@]7(C)CC[C@]56C)[C@@]4(C)CO)O[C@H](C(=O)O)[C@@H](O)[C@@H]3O)O[C@H](CO)[C@H](O)[C@@H]2O)[C@H](O)[C@H](O)[C@H]1O` (stereo partly specified), the Potency entry in test [1] is “inactive”. In addition, in test [2], the activity change, negative = inhibition was 0.24% [at 11.6 µM]. In test [4], the activity, negative = inhibition was -2.21% [at 11.6 µM].

For `C[C@@H]1O[C@@H](O[C@H]2[C@H](O[C@H]3[C@H](O[C@H]4CC[C@@]5(CO)C(CC[C@]6(C)C5CC=C5C7CC(C)(C)C[C@@H](O)[C@]7(C)CC[C@]56C)C4(C)C)O[C@H](C(=O)O)[C@@H](O)[C@@H]3O)OC[C@@H](O)[C@@H]2O)[C@H](O)[C@H](O)[C@H]1O` (stereo partly specified), the Potency result in test [1] was “inactive”. Besides, the outcome in test [2] is “inactive [at 11.6 µM]”. Further, the activity change, negative = thiol reactive in test [3] was 150% [at 11.5 µM]. In test [4], the activity, negative = inhibition is -0.0839% [at 11.6 µM]. Further, the redox activity (% of DA3003) in test [5] was 0.809% [at 11.5 µM].

Turning to `COc1cc(O[C@@H]2O[C@H](CO)[C@@H](O)[C@H](O)[C@H]2O)c(CCC(=O)OC[C@H]2O[C@@H](Oc3cc(OC)c(C4OC(=O)C(C)(O)C4O)cc3CCC(=O)O)[C@H](O)[C@@H](O)[C@@H]2O)cc1C1OC(=O)C(C)(O)C1O` (stereo partly specified), the Potency result in test [1] is “inactive”. Further, the activity change, negative = inhibition in test [2] was 1.78% [at 11.6 µM]. Besides, the activity change, negative = thiol reactive in test [3] was 56% [at 11.5 µM]. Also, in test [4], the activity, negative = inhibition is 0.289% [at 11.6 µM]. For the same compound, the redox activity (% of DA3003) in test [5] was -16.2% [at 11.5 µM].

`CC(=C/C(=O)O)/C=C/[C@]1(O)[C@@]2(C)CO[C@]1(C)C[C@H](O[C@@H]1O[C@H](CO)[C@@H](O)[C@H](O)[C@H]1O)C2`: the Potency result in test [1], in test [2], in test [4] and in test [5] was “inactive” each time. In test [3], the Potency is 9.22 µM (active).

`C=C1[C@@H]2CC[C@@]3(C)[C@H](c4ccoc4)OC(=O)C[C@]13O[C@H]1CC(=O)C(C)(C)[C@H](CC(=O)OC)[C@]12C`: the Potency entry in test [1], in test [2], in test [3], in test [4] and in test [5] was “inactive” each time.

Turning to `C[C@@H]1C(=O)O[C@H]2[C@H]1CC[C@@]1(C)C(=O)C=C[C@](C)(O)[C@H]21`, the Potency result in test [1], in test [2], in test [4] and in test [5] was “inactive” throughout. Besides, in test [3], the Potency was 21.2 µM (active).

Take `CC(O)(CC(=O)O)CC(=O)O[C@@H]1[C@@H](O)[C@H](OCCc2ccccc2)O[C@H](CO)[C@H]1O` (stereo partly specified): the Potency entry in test [1], in test [6], in test [4] and in test [5] was “inactive” each time.

As to `CC(=O)O[C@@H]1[C@H](O[C@@H]2OC[C@](O)(CO)[C@H]2O)[C@@H](O[C@@H]2O[C@@H](C)[C@H](O)[C@@H](O)[C@H]2O)[C@H](OC(=O)[C@]23CCC(C)(C)C[C@H]2C2=CCC4[C@@]5(C)C[C@H](O)[C@H](O[C@@H]6O[C@H](C(=O)O)[C@@H](O)[C@H](O)[C@H]6O)[C@@](C)(C(=O)O)C5CC[C@@]4(C)[C@]2(C)CC3)O[C@@H]1C` (stereo partly specified), in test [1], the Potency result is “inactive”. Moreover, in test [2], the activity change, negative = inhibition is 3.99% [at 11.6 µM]. Further, the activity change, negative = thiol reactive in test [3] was 279% [at 11.5 µM]. Moreover, in test [4], the activity, negative = inhibition was 2.83% [at 11.6 µM]. Further, the redox activity (% of DA3003) in test [5] is 2.26% [at 11.5 µM].

In the case of `CC(=O)O[C@@H]1[C@@H](OC(=O)/C=C/c2ccccc2)[C@H](C)O[C@@H](O[C@H]2[C@@H]3C=CO[C@@H](O[C@@H]4O[C@H](CO)[C@@H](O)[C@H](O)[C@H]4O)[C@@H]3[C@@]3(CO)O[C@@H]23)[C@@H]1OC(C)=O`, the Potency entry in test [1], in test [2], in test [3], in test [4] and in test [5] was “inactive” each time.

As to `CC(C)C(=O)c1cn(CC(=O)COc2ccc(Oc3ccccc3)cc2)c2ccc(C(=O)O)cc12`, the Potency result in test [1], in test [2], in test [3] and in test [5] was “inactive” in each case. Also, in test [4], the Potency is 6.01 µM (active).

Take `NC(=O)c1cccc(-c2cc(O)cc(OC(=O)NC3CCCCC3)c2)c1`: the Potency result in test [1], in test [2], in test [3], in test [4] and in test [5] was “inactive” each time.

Regarding `CO[C@@H]1CC[C@H](OC[C@]2(COC(=O)c3ccc(C)[nH]3)[C@H](OC(C)=O)CC[C@@]3(C)[C@@H]4CC=C(C)[C@@H](C5=C(O)C(=O)OC5O)[C@]4(C)CC[C@@H]32)O[C@H]1C` (stereo partly specified), the Potency result in test [1], in test [2] and in test [4] was “inactive” in each case.

Turning to `C/C=C1/[C@H](O[C@@H]2O[C@H](CO)[C@@H](O)[C@H](O)[C@H]2O)OC=C(C(=O)OC)[C@H]1CC(=O)O[C@@H]1O[C@H](CO)[C@@H](O)[C@H](O)[C@H]1O`, the Potency entry in test [1], in test [2], in test [3], in test [4] and in test [5] was “inactive” throughout.

On to `COc1c(C)c(OCC=C(C)C)cc2c1C(=O)NC2=O`, for which the Potency entry in test [1], in test [2], in test [3], in test [4] and in test [5] was “inactive” each time.
